The subject of one test is LXRa:RXRa (NR concentration 270 nM, RXRa partner concentration 90 nM). As to the kind of experiment: PBM binding z-score (relative to random genomic background probes); higher = stronger binding; sequences stand for … in GC…GCGATTGACAGCGTAGAATGAAGG
An outline of the steps:
(§1)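 For binding z-scores, the reference was random background probes on custom Agilent 4×180K protein-binding microarrays. These arrays were incubated 1 h with ligand-free nuclear receptor dimers in PBS pH 7.4, 2% milk, 0.02% Triton X-100, 1 mM DTT, 0.2 mg/mL BSA and 0.4 mg/ml salmon testes DNA. Fluorescence was scanned after antibody detection of each partner (one per run) and regression-normalized.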
Sequence CGGACTAGGTCAAGGACAGTGAATCTCCGCACGC yielded a PBM binding z-score of 1.81.

TCGAGTAGGTTAGTGGCATTCAGAATGGCGTCGA: the PBM binding z-score is -0.347.

Consider CCAGCTAGGTCATGGTCAGCTAATCTACAGTATG, for which the PBM binding z-score was found to be 2.28.

The sequence ACTATAAGTTGAGACGAGGGCAACCGATAGGTTG gave a PBM binding z-score of 0.684.

Consider TCTTGTTGATCAACAGGAGGTTAAGAAAGATCGA, for which the PBM binding z-score was found to be 1.08.

On to CAAACTAGGTCGCGAAAGGTCAAAGTCGAATGAC, for which the PBM binding z-score was determined as 6.45.

Turning to GGAACGAGGGCAAAGTTGATAGCATCTGTCGACG, the PBM binding z-score was 0.921.

CGTCCAAGGTCAATGTCAGTGAAAGAGACTCGAA showed a PBM binding z-score of 4.8.

In turn, ACAATGAGGTTAAGATCAGGGAAACAGAATACAT yielded a PBM binding z-score of 2.23.

Consider ACTTACGGGTCAACGAGGTTATAGAACGCGTATA, for which the PBM binding z-score is 5.29.

The sequence TCTAGTTGGTCAAAGGTCACTCACTCGAAATGCG gave a PBM binding z-score of 5.18.

On to TCTCGTTGGTCAAAGGTCACACACTCGAAATGCG, for which the PBM binding z-score worked out at 5.68.

With TCTGCTGGGTCAGTTGGTCAGCTAACGAGCTGCC, the PBM binding z-score was -0.0859.

In the case of GCGACTGGGGCATCAGCAGGTTCCCATAACTTAA, the PBM binding z-score is -0.491.

In turn, CCTAGTGGGCCAAAAAGGTCATTGATGCCGATAA returned a PBM binding z-score of 4.12.

TAGCCTAGGTCATACGGGCCAGTATAGTGTCGGC had a PBM binding z-score of 3.21.

The sequence CCGACTGGGGCATAAAGGTTACCATACCATCCGG came in with a PBM binding z-score of 0.747.

Sequence CCTGCTGGGCCATTCAGAGGTCATTGATCATATG registered a PBM binding z-score of 4.29.

A further test has as its system LXRa homodimer (NR concentration 270 nM). Described as above. In short, it runs like this:
as §1
CAGAGTAGGTTATGGGGCATTCAGGCAACGGTGA returned a PBM binding z-score of 0.0454.

Take TGAATGAGGTTAAACATCAGGGAACGTGGCGTCG: the PBM binding z-score was -0.0319.

With TAGCCTAGGTCATGGGCCCGTATACCACGCGAAC, the PBM binding z-score is 0.466.

In the case of ACTCGGAGGACTAAGGTCAGAGCTACGCCAGTGA, the PBM binding z-score worked out at 0.464.

CAAACTAGGTCAAGAAAGGTCAAAGTCGAATGAC gave a PBM binding z-score of 7.14.

Consider CCGACTAGGGCATAAGGTTACCATAAGCCAGCCC, for which the PBM binding z-score is -0.18.

Take TGTCAAAGTTCAAAGGTAACGTGAGTATCCACAC: the PBM binding z-score was found to be 4.59.

For the sequence GCTTGTAGATCAAGGTTAAGCAAGACTAAGCTAA, the PBM binding z-score is -0.624.

For the sequence ACAGACAGGTGATGAAAGTAACTCAGGCTATCAT, the PBM binding z-score is -0.212.

AACTCTAGGTAAAGATAGTTCAGTGAATGCAAAT had a PBM binding z-score of 0.498.

In the case of CGAACGAGGGCATGAGTTGTTAGCAAATGCCGAT, the PBM binding z-score was -0.503.

For the sequence TCTTGTACATCAGCAGGTTAAGAAAGCTGGCCAA, the PBM binding z-score was -0.073.

With TCTGCTAGGTAAGTTGGTCAGCTAACGAGCTGCC, the PBM binding z-score was -0.909.

For the sequence ACTATTAGTTGACTTAGGGCAACCCATACGACGC, the PBM binding z-score came out at 0.344.

In the case of GCTCGGAGGACAAGGCCAGAGCTTTGTCCGTAGA, the PBM binding z-score is -0.948.

With GGAACGAGGGCACAGTTGATAGCATCTGTCGACG, the PBM binding z-score was -0.684.

In turn, TAGCCTAGGTCATTCAGGTGCCAGTATAGAAAGC came in with a PBM binding z-score of 0.777.

ATACCAAGGGGATCGTGAGGTCGTTGATACTAAC: the PBM binding z-score was determined as 0.291.

In turn, ATATGTAGGTTATCGGGTCATTCAATTTGCGCAT gave a PBM binding z-score of 1.95.

As to TCGAGTAGGTTAGACGGGGCATTCAGCCAACATA, the PBM binding z-score is -0.343.

The sequence CAAACTAGGTCTAAGGTCAAAGTCGAGCCAACCA yielded a PBM binding z-score of 2.94.

Sequence ATATGTAGGTAAGCTGGGGTCATTCAGACTAGGC showed a PBM binding z-score of 1.73.

As to CGGACTAGGTCAAGGACAGTGAATCTCCGCACGC, the PBM binding z-score was -0.0937.

For TCGAGTAGGTTAGTGGCATTCAGAATGGCGTCGA, the PBM binding z-score was -0.383.

CCAGCTAGGTCATGGTCAGCTAATCTACAGTATG gave a PBM binding z-score of 0.125.

On to ACTATAAGTTGAGACGAGGGCAACCGATAGGTTG, for which the PBM binding z-score was -0.161.

TCTTGTTGATCAACAGGAGGTTAAGAAAGATCGA gave a PBM binding z-score of 0.0425.

CAAACTAGGTCGCGAAAGGTCAAAGTCGAATGAC gave a PBM binding z-score of 5.69.

For the sequence GGAACGAGGGCAAAGTTGATAGCATCTGTCGACG, the PBM binding z-score is -0.231.

CGTCCAAGGTCAATGTCAGTGAAAGAGACTCGAA came in with a PBM binding z-score of 0.641.

Sequence ACAATGAGGTTAAGATCAGGGAAACAGAATACAT showed a PBM binding z-score of 0.0608.

ACTTACGGGTCAACGAGGTTATAGAACGCGTATA yielded a PBM binding z-score of 0.693.

As to TCTAGTTGGTCAAAGGTCACTCACTCGAAATGCG, the PBM binding z-score was determined as 3.77.

For TCTCGTTGGTCAAAGGTCACACACTCGAAATGCG, the PBM binding z-score is 4.45.

TCTGCTGGGTCAGTTGGTCAGCTAACGAGCTGCC: the PBM binding z-score was -1.01.

Regarding GCGACTGGGGCATCAGCAGGTTCCCATAACTTAA, the PBM binding z-score was -0.648.

The sequence CCTAGTGGGCCAAAAAGGTCATTGATGCCGATAA showed a PBM binding z-score of 3.05.

Sequence TAGCCTAGGTCATACGGGCCAGTATAGTGTCGGC showed a PBM binding z-score of 0.859.

On to CCGACTGGGGCATAAAGGTTACCATACCATCCGG, for which the PBM binding z-score was -0.0869.

With CCTGCTGGGCCATTCAGAGGTCATTGATCATATG, the PBM binding z-score was found to be 6.46.

For a further test, the system named is LXRb:RXRa (NR concentration 270 nM, RXRa partner concentration 90 nM). The test is described as above. In short, it runs like this:
as §1
CAGAGTAGGTTATGGGGCATTCAGGCAACGGTGA: the PBM binding z-score was found to be 0.833.

Regarding TGAATGAGGTTAAACATCAGGGAACGTGGCGTCG, the PBM binding z-score came to 1.69.

TAGCCTAGGTCATGGGCCCGTATACCACGCGAAC registered a PBM binding z-score of 2.77.

On to ACTCGGAGGACTAAGGTCAGAGCTACGCCAGTGA, for which the PBM binding z-score stood at 1.49.

For the sequence CAAACTAGGTCAAGAAAGGTCAAAGTCGAATGAC, the PBM binding z-score worked out at 6.98.

In turn, CCGACTAGGGCATAAGGTTACCATAAGCCAGCCC had a PBM binding z-score of 1.02.

Sequence TGTCAAAGTTCAAAGGTAACGTGAGTATCCACAC gave a PBM binding z-score of 4.91.

On to GCTTGTAGATCAAGGTTAAGCAAGACTAAGCTAA, for which the PBM binding z-score was 0.0406.

For ACAGACAGGTGATGAAAGTAACTCAGGCTATCAT, the PBM binding z-score was -0.34.

On to AACTCTAGGTAAAGATAGTTCAGTGAATGCAAAT, for which the PBM binding z-score was found to be 0.633.

Consider CGAACGAGGGCATGAGTTGTTAGCAAATGCCGAT, for which the PBM binding z-score came to 0.156.

TCTTGTACATCAGCAGGTTAAGAAAGCTGGCCAA: the PBM binding z-score was 0.542.

In the case of TCTGCTAGGTAAGTTGGTCAGCTAACGAGCTGCC, the PBM binding z-score was -0.852.

ACTATTAGTTGACTTAGGGCAACCCATACGACGC had a PBM binding z-score of 0.24.

Turning to GCTCGGAGGACAAGGCCAGAGCTTTGTCCGTAGA, the PBM binding z-score is -1.4.

Consider GGAACGAGGGCACAGTTGATAGCATCTGTCGACG, for which the PBM binding z-score is -0.053.

For the sequence TAGCCTAGGTCATTCAGGTGCCAGTATAGAAAGC, the PBM binding z-score was found to be 2.77.

In turn, ATACCAAGGGGATCGTGAGGTCGTTGATACTAAC gave a PBM binding z-score of 1.26.

Consider ATATGTAGGTTATCGGGTCATTCAATTTGCGCAT, for which the PBM binding z-score came out at 3.51.

As to TCGAGTAGGTTAGACGGGGCATTCAGCCAACATA, the PBM binding z-score was determined as 0.522.

Sequence CAAACTAGGTCTAAGGTCAAAGTCGAGCCAACCA showed a PBM binding z-score of 4.32.

The sequence ATATGTAGGTAAGCTGGGGTCATTCAGACTAGGC returned a PBM binding z-score of 4.3.

For the sequence CGGACTAGGTCAAGGACAGTGAATCTCCGCACGC, the PBM binding z-score worked out at 1.01.

On to TCGAGTAGGTTAGTGGCATTCAGAATGGCGTCGA, for which the PBM binding z-score is -0.122.

As to CCAGCTAGGTCATGGTCAGCTAATCTACAGTATG, the PBM binding z-score was determined as 1.63.

Sequence ACTATAAGTTGAGACGAGGGCAACCGATAGGTTG showed a PBM binding z-score of 0.115.

As to TCTTGTTGATCAACAGGAGGTTAAGAAAGATCGA, the PBM binding z-score was 0.962.

Regarding CAAACTAGGTCGCGAAAGGTCAAAGTCGAATGAC, the PBM binding z-score was found to be 5.96.

GGAACGAGGGCAAAGTTGATAGCATCTGTCGACG showed a PBM binding z-score of 1.07.

Take CGTCCAAGGTCAATGTCAGTGAAAGAGACTCGAA: the PBM binding z-score is 3.88.

Consider ACAATGAGGTTAAGATCAGGGAAACAGAATACAT, for which the PBM binding z-score stood at 1.85.

On to ACTTACGGGTCAACGAGGTTATAGAACGCGTATA, for which the PBM binding z-score is 4.56.

For TCTAGTTGGTCAAAGGTCACTCACTCGAAATGCG, the PBM binding z-score amounted to 5.13.

TCTCGTTGGTCAAAGGTCACACACTCGAAATGCG registered a PBM binding z-score of 5.88.

The sequence TCTGCTGGGTCAGTTGGTCAGCTAACGAGCTGCC yielded a PBM binding z-score of 0.206.

As for GCGACTGGGGCATCAGCAGGTTCCCATAACTTAA, the PBM binding z-score amounted to 0.0504.

Sequence CCTAGTGGGCCAAAAAGGTCATTGATGCCGATAA showed a PBM binding z-score of 3.87.

Consider TAGCCTAGGTCATACGGGCCAGTATAGTGTCGGC, for which the PBM binding z-score is 1.8.

CCGACTGGGGCATAAAGGTTACCATACCATCCGG had a PBM binding z-score of 0.923.

Regarding CCTGCTGGGCCATTCAGAGGTCATTGATCATATG, the PBM binding z-score is 4.01.

The values are drawn from the supplement of paper PMC6555819.
